# Assay outcomes from PubChem.
# A549 viability – A549 cytotoxicity, counter-screen for Nrf2 inhibitors | AID 504648 | actives 0.16% (n = 390,000) | Potency, µM (doses to about 46 µM), for the others: top-dose activity change, negative = cytotoxicity, usual class: inhibitors | A549 ARE-Fluc cells, CellTiter-Fluor viability, 18-24 h; also: % is scaled to controls: 0 for no effect and ±100 for the full control effect
#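 A549 ARE-Fluc cells in 5% FBS OPTI-MEM, 5000 cells/well, rested 2 h then exposed to compounds in concentration-response for 18-24 h at 37 °C. Viability by CellTiter-Fluor fluorescence (Ex 405/Em 525) after 30 min; luciferase luminescence (BugLite, 15 min, RT) read afterwards.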
# Nrf2 ARE act – Nrf2 pathway activation | AID 624171 | AREc32 ARE-luciferase reporter (MCF7-derived line), luminescence, 24 h | Potency, µM (top dose mostly 46.1 µM), inactives show top-dose activation, most hits filed as activators | actives 0.31% (n = 410,000); also: % of control where 0% means no effect; nearly all actives have a fitted effect of over 65% in size
#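 Luminescent ARE reporter assay in AREc32_Fluc cells: overnight plating at 37 deg C, 24 hr compound incubation, Steady-Glo added, 30 min RT before reading.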
# Nrf2 inh – inhibitors of Nrf2 signaling; actives 2.1% (n = 360,000); A549 ARE-Fluc reporter, luciferase luminescence, 18-24 h; Potency, µM (top dose mostly 46 µM), for inactives: at the top dose activity change, negative = inhibition, most hits filed as inhibitors; also: % is scaled to controls: 0 for no effect and ±100 for the full control effect; nearly all actives have a fitted effect of over 60% in size
#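 Concentration-response testing used A549 ARE_Fluc cells at 5000 cells/well. Following an 18-24 h compound incubation, viability was read by fluorescence (Ex 405/Em 525) and luciferase output by luminescence.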
# ELG1 repair inh – ELG1-dependent DNA repair inhibition. actives 2.3% (n = 330,000). Potency, µM (series often up to 46.1 µM), for inactives: at the top dose activity change, negative = inhibition, most hits filed as inhibitors. HEK293T ELG1-luciferase reporter, luminescence, 16 h; DNA damage induced by 5-fluorouridine; also: % is scaled to controls: 0 for no effect and ±100 for the full control effect; nearly all actives have a fitted effect of over 55% in size
#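 Step one: seed 2,000 cells per well. Step two: pin-transfer compound or DMSO alongside 5-fluorouridine. Step three: incubate 16 hr, 37 °C, 5% CO2. Step four: add ONE-Glo, wait 30 min, read luminescence.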
# IDH1 R132H inh – human IDH1 R132H inhibition. IDH1-R132H enzyme, NADPH consumption, diaphorase/resazurin fluorescence. Potency, µM (doses to about 76.6 µM), for the others: top-dose activity change, negative = inhibition, usual class: inhibitors. actives 0.093% (n = 390,000). AID 602179; also: % is scaled to controls: 0 for no effect and ±100 for the full control effect; nearly all actives have a fitted effect of over 65% in size
# Target sequence (O75874 whole entry R132H, stated change not applied): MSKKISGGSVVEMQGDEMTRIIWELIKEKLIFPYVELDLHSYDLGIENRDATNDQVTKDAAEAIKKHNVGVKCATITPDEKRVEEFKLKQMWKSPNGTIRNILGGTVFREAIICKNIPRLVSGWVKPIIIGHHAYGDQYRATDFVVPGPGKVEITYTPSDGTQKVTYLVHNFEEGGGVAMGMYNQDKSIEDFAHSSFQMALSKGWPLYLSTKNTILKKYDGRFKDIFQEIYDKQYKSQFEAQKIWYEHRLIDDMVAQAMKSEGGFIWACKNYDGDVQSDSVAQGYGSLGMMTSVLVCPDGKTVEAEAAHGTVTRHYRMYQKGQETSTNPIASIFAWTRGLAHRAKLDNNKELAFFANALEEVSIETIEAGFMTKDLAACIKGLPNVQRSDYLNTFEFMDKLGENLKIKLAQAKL
#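 IDH1-R132H (0.5 ug/mL dispensed) in pH 7.5 Tris buffer was preincubated 30 min with compound, then given a substrate mix of 0.016 mM NADPH and 2 mM alpha-KG for 80 min at room temperature; remaining NADPH was read by diaphorase/resazurin fluorescence.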
# Numbers without * were called inactive; ? = inconclusive; . = no result given; [ ] = another dose, or the depositor's remark. Hits are enriched below; roughly 3.8% of the tested compounds scored in any of these assays. Calls follow the shape of the dose curve; as a rule, active = well fitted curve in the direction sought with a large enough effect; inconclusive = small, poorly fitted or top-dose-only effect, or another doubt; inactive = no such curve, though single readings can be large; an effect the other way counts as inactive or inconclusive. Potency is read from the fitted curve at half-maximal effect.
SMILES,A549 viability,Nrf2 ARE act,Nrf2 inh,ELG1 repair inh,IDH1 R132H inh
CC(=O)Nc1ccccc1N(CC(O)Cn1c2ccccc2c2ccccc21)S(=O)(=O)c1ccc(C)cc1 (stereo not given),-22.1%,0.2%,25.9µM*,?,5.1%
CCOc1cc(N2CCOCC2)c(OCC)cc1NC(=O)COC(=O)c1ccccc1C,-6.2%,-0.5%,-29.2%,?,-0.8%
COc1cc(-c2ccc3ncnc(NCC4CCCO4)c3c2)cc(OC)c1OC (stereo not given),-1.2%,.,?,.,.
COc1ccccc1CNC(=O)C(=O)NCC(c1cccnc1)N1CCN(c2ccc(F)cc2)CC1 (stereo not given),?,0.0%,20.6µM*,.,4.2%
COc1ccc(C2Nc3ccccc3C(=O)N2Cc2ccccc2Cl)cc1COc1ccc(NC(C)=O)cc1 (stereo not given),-2.5%,.,-9.9%,.,.
COc1ccc(C(=O)Oc2ccc(C(c3c(C)[nH][nH]c3=O)c3c(C)[nH][nH]c3=O)cc2)cc1,-3.1%,9.9%,14.6%,.,-8.3%
Cc1ccc(NC(=O)N(Cc2cccs2)Cc2cc3cc4c(cc3[nH]c2=O)OCO4)cc1,.,.,.,20.6µM*,.
Nc1nsc2ccccc12,-17.3%,11.2µM*,?,-20.5%,7.7%
COc1ccc2ncnc(NCC3CCCO3)c2c1-c1ccc2c(c1)OCO2 (stereo not given),-23.7%,.,?,.,.
COc1ccc(C(=O)N2CCN(S(=O)(=O)c3ccc(Br)cc3)CC2)cc1,-4.9%,0.1%,-22.1%,-2.9%,12.1%
O=C(Nc1c(Cl)cccc1Cl)c1cc(-c2cccc(O)c2)on1,-4.1%,9.4%,13.8%,.,2.6%
Nc1c(C(O)(C(F)(F)F)C(F)(F)F)cc(C(O)(C(F)(F)F)C(F)(F)F)c2ccccc12,?,-0.3%,14.6µM*,?,0.3%
O=C(Nc1nnc(-c2ccco2)s1)C1CC1,-7.7%,11.2µM*,2.2%,?,-3.9%
Cc1cc(N2CCN(S(=O)(=O)c3ccc(Cl)c(Cl)c3)CC2)c2ccccc2n1,-3.0%,0.8%,23.1µM*,?,-0.6%
N#Cc1cc(NC(=O)c2ccc(F)cc2)c(=O)n2c1[nH]c1ccccc12,.,.,.,6.51µM*,.
COc1ccc(NC(=O)CCCSc2nc(-c3ccco3)cc(C(F)(F)F)n2)cc1OC,-17.4%,-0.4%,20.6µM*,20.6µM*,-5.0%
CCOC(=O)c1[nH]c(C)c(C(=O)NCc2cccc(OC)c2)c1C,-6.8%,0.4%,?,.,-8.2%
C=CCNCC(=O)Nc1sc2c(c1C(=O)Nc1ccc(OC)cc1OC)CCC2,-2.8%,-0.1%,-7.2%,20.6µM*,-5.6%
O=C(NCC(c1ccco1)N1CCN(c2ccc(F)cc2)CC1)c1cccs1 (stereo not given),1.8%,0.2%,10.1%,-16.0%,-2.3%
CC1Cc2nc(SCC(=O)N3CCN(c4ccccc4)CC3)n(C)c(=O)c2S1 (stereo not given),-6.8%,-0.2%,-21.9%,-22.6%,16.2%
O=C1CCCCC1Nc1ccc2ccccc2c1 (stereo not given),?,5.1%,18.4µM*,.,-8.0%
CC1CN(CC(=O)Nc2cccc(C(=O)Nc3cccc(C(F)(F)F)c3)c2)CC(C)O1 (stereo not given),-22.0%,2.1%,16.4µM*,?,5.2%
COc1ccc(CNC(=O)[C@H](C)N2C(=O)N3CCc4c([nH]c5ccc(OC)cc45)[C@@]3(C)C2=O)cc1,-1.3%,0.5%,-8.1%,-22.8%,-10.5%
COc1ccc(C(C(=O)NCc2ccccc2)N(C(=O)c2snc(C(N)=O)c2N)c2ccccc2OC)cc1 (stereo not given),2.6%,0.8%,?,18.3µM*,16.9%
O=c1[nH]c(=S)[nH]c2c1C(c1cccc(C(F)(F)F)c1)OC(CCc1ccccc1)C2 (stereo not given),.,0.5%,.,.,.
SMILES,A549 viability,Nrf2 ARE act,Nrf2 inh,ELG1 repair inh,IDH1 R132H inh
O=C(Nc1cccnc1)c1ccc(Cl)c(S(=O)(=O)N2CCc3ccccc32)c1,2.0%,2.1%,?,13µM*,-11.4%
Cc1cccc(Nc2nc(Nc3cccc(C)c3)nc(N3CCOCC3)n2)c1,?,-0.5%,-5.8%,.,-14.9%
O=C(c1ccc(S(=O)(=O)NCC2CCCO2)cc1)N1CCN(c2ccccc2F)CC1 (stereo not given),0.5%,-0.9%,-7.4%,-8.4%,-4.5%
Cc1ccc(Cn2ccn(CC(=O)Nc3ccccc3C(F)(F)F)c(=O)c2=O)cc1,-9.8%,0.9%,21.0%,.,3.9%
CC(=O)N1c2ccccc2C(=O)C1N1CCN(c2ccccc2F)CC1 (stereo not given),?,3.8%,?,.,-0.9%
Cc1nc2cc(F)ccc2n1C1CCN(C(=O)c2c(F)cccc2F)CC1,1.8%,-0.5%,?,?,10.7%
COc1cc(OC)cc(-c2cc3nc(C)c(CCC(=O)Nc4ccccc4OC)c(C)n3n2)c1,-2.8%,-1.3%,?,.,-4.2%
CCCc1c(C(=O)N/N=C/c2sccc2C)nnn1-c1nonc1N,10.8%,2.3%,4.3%,14.4%,5.6%
CCCn1c(/C=N/Nc2nc3ccccc3[nH]2)nc2ccccc21,?,2.5%[9.22 µM],14.6µM*,?,2.3%
CN(C)C(=O)c1ccc(NC(=O)c2cc(-c3ccco3)nc3ccccc23)cc1,-3.8%,11.2µM*,9.7%,-7.2%,7.9%
COc1ccc(C(=O)C2CCCN(C(=O)COc3ccc(C(C)=O)cc3)C2)cc1F (stereo not given),-0.1%,2.4%,?,14.6µM*,8.5%
CCN(CC(=O)Nc1cc(S(=O)(=O)N2CCOCC2)ccc1Cl)Cc1ccccc1,?,0.2%,?,18.3µM*,-12.4%
COC(=O)c1cc(OC)c(OC)cc1NC(=O)c1ccc(C)o1,-3.2%,2.6%,-7.1%,23.1µM*,2.6%
Fc1ccc(N/N=C2/CC(c3ccccc3)Oc3ccccc32)c(F)c1 (stereo not given),12.0%,12.6µM*,-0.9%,?,0.0%
CC[n+]1c(/C=C(\C)SC)sc2ccccc21,-18.1%,2.1%,20.6µM*,6.4%,2.2%
CNc1ccccc(C(=O)/C=C/c2ccccc2OC)c1=O,?,?,?,23.1µM*,4.9%
CSCCC(c1nnnn1C1CCCC1)N1CCN(C/C=C/c2ccccc2)CC1 (stereo not given),.,0.9%,.,.,.
Cc1c(C(=O)Nc2ccccc2)cn2c(nc3ccccc32)c1C#N,-1.0%,-0.2%,?,3.7%,1.0%
CCn1c(=O)cc(OCC(=O)NCCc2cccc(C)c2)c2ccccc21,0.7%,4.9%,0.7%,?,1.4%
CCCC(=O)Nc1nnc2n1CCS2,3.5%,0.0%,.,.,-4.5%
CCC1CCCCN1S(=O)(=O)c1ccc(NC(=O)c2cccs2)cc1 (stereo not given),1.6%,-0.6%,?,20.6µM*,10.3%
CC(=O)c1c(C)n(-c2ccc(Br)cc2)c2ccc(O)cc12,8.6%,-0.8%,-7.0%,-14.5%,-2.4%
